Records with an inconclusive call do not appear. The source made the active and inactive calls. Unless noted, calls follow the shape of the dose curve; as a rule, active = well fitted curve in the direction sought with a large enough effect in the repeat runs; inconclusive = weak or mixed curves; inactive = no such curve, though single readings can be large; an effect the other way counts as inactive or inconclusive.

Test [1] in a line: A CellTox Green Cytotoxicity Assay to monitor cytotoxicity in HEK293 cells - 32 hour (AID 1224881). Also: nearly all actives have a fitted effect of over 40% in size. Also: potency is read from the fitted curve at half-maximal effect. The gist of the method: (§1)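 HEK293 cells premixed with CellTox Green dye were seeded at 600 cells/well and left 5 h at 37 C/5% CO2 before pin transfer of 23 nL compound in DMSO. Fluorescence from dye bound to dead-cell DNA was read during 40 h treatment.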
The nature of test [2]: A CellTox Green Cytotoxicity Assay to monitor cytotoxicity in HepG2 cells - 0 hour (AID 1224882). Also: nearly all actives have a fitted effect of over 35% in size. The gist of the method: (§2)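 HepG2 cells were seeded together with the CellTox Green dye at 600 cells/well, left 5 h at 37 C/5% CO2, then given compounds in DMSO. Fluorescence from dye bound to dead-cell DNA was read repeatedly over 40 h of treatment at 37 C.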
The nature of test [3]: A CellTox Green Cytotoxicity Assay to monitor cytotoxicity in HepG2 cells - 32 hour (AID 1224883). Also: nearly all actives have a fitted effect of over 50% in size. Also: potency is read from the fitted curve at half-maximal effect. The gist of the method: as §2
Test [4] can be described thus: A CellTox Green Cytotoxicity Assay to monitor cytotoxicity in HEK293 cells - 8 hour (AID 1224884). Also: nearly all actives have a fitted effect of over 35% in size. Also: potency is read from the fitted curve at half-maximal effect. The gist of the method: as §1
Test [5] in a line: qHTS RealTime-Glo MT Cell Viability Assay in HepG2 cells - 16 hour (AID 1224885). Also: nearly all actives have a fitted effect of over 50% in size. Also: potency is read from the fitted curve at half-maximal effect. The gist of the method:
(§3)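 Cells + NanoLuc/prosubstrate dispensed (600 cells/well) → 5 h at 37 C/5% CO2 → compounds in DMSO transferred → 40 h incubation at 37 C, luminescence read at 0, 8, 16, 24, 32, 40 h.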
(In qHTS, concentration-response curves come from the screen itself.)

Test [6] in a line: qHTS RealTime-Glo MT Cell Viability Assay in HEK293 cells - 8 hour (AID 1224887). Also: nearly all actives have a fitted effect of over 50% in size. Also: potency is read from the fitted curve at half-maximal effect. The gist of the method: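 HEK293 cells mixed with RealTime-Glo reagents (NanoLuc plus cell-permeant prosubstrate) at 600 cells/well, preincubated 5 h at 37 C/5% CO2, then given 23 nL compound in DMSO. Nonlytic luminescence from viable cells was read at 0, 8, 16, 24, 32 and 40 h.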
Test [7] can be described thus: A CellTox Green Cytotoxicity Assay to monitor cytotoxicity in HEK293 cells - 16 hour (AID 1224888). Also: nearly all actives have a fitted effect of over 35% in size. Also: potency is read from the fitted curve at half-maximal effect. The gist of the method:
as §1

Test [8] can be described thus: A CellTox Green Cytotoxicity Assay to monitor cytotoxicity in HepG2 cells - 8 hour (AID 1224890). Also: nearly all actives have a fitted effect of over 45% in size. Also: potency is read from the fitted curve at half-maximal effect. The gist of the method:
as §2

The nature of test [9]: qHTS assay to identify small molecule antagonists of the estrogen receptor alpha (ER-alpha) signaling pathway using the BG1 cell line in the presence of 0.1 nM 17-beta-estradiol - cell viability counter screen (AID 1259241). Also: nearly all actives have a fitted effect of over 40% in size. Also: potency is read from the fitted curve at half-maximal effect. The gist of the method: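 Viability in VM7Luc4E2 cells after 22 hr compound exposure under 0.1 nM 17beta-estradiol stimulation, by CellTiter-Fluor.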

The nature of test [10]: qHTS assay to identify small molecule antagonists of the androgen receptor (AR) signaling pathway using the MDA cell line in the presence of 0.5 nM R1881 - cell viability counter screen (AID 1259242). Also: nearly all actives have a fitted effect of over 45% in size. Also: potency is read from the fitted curve at half-maximal effect. The gist of the method: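 MDA-kb2 cells (human breast carcinoma, stably carrying MMTV-luciferase reporter) were exposed to compounds with 0.5 nM R1881 (final) for 16 hr at 37C, 0% CO2; viability then read as live-cell protease fluorescence (CellTiter-Fluor, 30 min) in the same wells.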

For test [11], the target named is Androgen receptor (Homo sapiens) (UniProt P10275). Put plainly: qHTS assay to identify small molecule antagonists of the androgen receptor (AR) signaling pathway using the MDA cell line in the presence of 0.5 nM R1881 (AID 1259243). Also: potency is read from the fitted curve at half-maximal effect; nearly all actives have a fitted effect of over 50% in size. The gist of the method: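 MDA-kb2 human breast carcinoma cells carrying an MMTV-luciferase reporter (AR- and GR-responsive) were plated, rested 5 hr at 37C, dosed with compounds, then stimulated with 0.5 nM R1881 (final) for 16 hr; luminescence was read after ONE-Glo.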

Test [12] deals with Estrogen receptor (Homo sapiens) (UniProt P03372). The test can be described thus: qHTS assay to identify small molecule antagonists of the estrogen receptor alpha (ER-alpha) signaling pathway using the BG1 cell line in the presence of 0.1 nM 17-beta-estradiol (AID 1259244). Also: nearly all actives have a fitted effect of over 50% in size. Also: potency is read from the fitted curve at half-maximal effect. The gist of the method:
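VM7Luc4E2 cells (endogenous full-length ER-alpha, stable 4xERE-luciferase) were grown 5 days in phenol red-free medium with charcoal-stripped FBS, then exposed 22 h at 37C to compounds plus 0.1 nM (final) 17beta-estradiol; ONE-Glo luminescence read-out.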

Test [13] is described as follows: qHTS assay to identify small molecule HDAC inhibitors - cell viability counter screen (AID 1259365). Also: nearly all actives have a fitted effect of over 50% in size. Also: potency is read from the fitted curve at half-maximal effect. The gist of the method:
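Cytotoxicity was gauged in wild-type HCT-116 cells after a brief 2hr treatment with DMSO-dissolved compounds at 37C and 5% CO2, using CellTiter-Glo luminescence developed for 30min at room temperature.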

Test [14] in a line: qHTS assay to identify small molecule agonists of the sonic hedgehog signaling (Shh) pathway - cell viability counter screen (AID 1259366). Also: nearly all actives have a fitted effect of over 50% in size. Also: potency is read from the fitted curve at half-maximal effect. The gist of the method:
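Stable Gli1-Luc NIH/3T3 clone, 2,000 cells/well. Compound exposure 24hr at 37C. Read-out: CellTiter-Fluor fluorescence.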

Test [15] is described as follows: qHTS assay to identify small molecule antagonists of the sonic hedgehog signaling (Shh) pathway - cell viability counter screen (AID 1259367). Also: nearly all actives have a fitted effect of over 55% in size. Also: potency is read from the fitted curve at half-maximal effect. The gist of the method:
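NIH/3T3-derived Gli1-Luc reporter cells (2,000 per well) rested 4 hr at 37 C, then received DMSO compounds plus conditioned medium. After 23 hr of treatment, CellTiter-Fluor was added for 1 hr at 37C and fluorescence read.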

Test [16] in a line: qHTS assay to identify small molecule agonists of the sonic hedgehog signaling (Shh) pathway (AID 1259368; calls by dose curve; also: series mostly up to about 92 µM; nearly all actives have a fitted effect of over 15% in size). The gist of the method: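 NIH/3T3-derived 3T3Gli1-Luc cells carrying a stably integrated Gli1 response element–firefly luciferase reporter were plated, left 4 hr at 37 C, then given compounds in DMSO for 24 hr. Luminescence was read 30 min after adding luciferase reagent.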

A short description of test [17]: qHTS RealTime-Glo MT Cell Viability Assay in HEK293 cells - 24 hour (AID 1224886). The gist of the method: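 Tox21 10K qHTS, HEK293, 600 cells/well, RealTime-Glo reagent co-dispensed with cells; 5 h preincubation, compound by pintool, 37 C, luminescence at 0–40 h.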
Test [18] is described as follows: qHTS RealTime-Glo MT Cell Viability Assay in HepG2 cells - 0 hour (AID 1224889). Also: nearly all actives have a fitted effect of over 50% in size. Also: potency is read from the fitted curve at half-maximal effect. The gist of the method: as §3
Test [19] in a line: qHTS assay to identify small molecule HDAC inhibitors (AID 1259364). Also: nearly all actives have a fitted effect of over 45% in size. Also: potency is read from the fitted curve at half-maximal effect. The gist of the method: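 Wild-type HCT-116 cells were plated overnight, exposed to compounds for 2 h at 37 °C, then given HDAC-Glo class I/II luminogenic reagent for 30 min at room temperature before luminescence was read.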
Test [20] is described as follows: qHTS assay to identify small molecule phospholipidosis (PLD) inducers (AID 1259344; active = well fitted curve in the direction sought with a large enough effect; an effect the other way counts as inactive or inconclusive). The gist of the method: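 HepG2 cells on collagen I, attached 4 h at 37 C, were co-treated with compound and LipidTOX Red dye for 24 h at 37 C, then fixed with paraformaldehyde plus Hoechst 33342 and imaged by high-content microscopy for phospholipid accumulation.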

Sequence of Androgen receptor (Homo sapiens) (P10275 whole entry, looked up): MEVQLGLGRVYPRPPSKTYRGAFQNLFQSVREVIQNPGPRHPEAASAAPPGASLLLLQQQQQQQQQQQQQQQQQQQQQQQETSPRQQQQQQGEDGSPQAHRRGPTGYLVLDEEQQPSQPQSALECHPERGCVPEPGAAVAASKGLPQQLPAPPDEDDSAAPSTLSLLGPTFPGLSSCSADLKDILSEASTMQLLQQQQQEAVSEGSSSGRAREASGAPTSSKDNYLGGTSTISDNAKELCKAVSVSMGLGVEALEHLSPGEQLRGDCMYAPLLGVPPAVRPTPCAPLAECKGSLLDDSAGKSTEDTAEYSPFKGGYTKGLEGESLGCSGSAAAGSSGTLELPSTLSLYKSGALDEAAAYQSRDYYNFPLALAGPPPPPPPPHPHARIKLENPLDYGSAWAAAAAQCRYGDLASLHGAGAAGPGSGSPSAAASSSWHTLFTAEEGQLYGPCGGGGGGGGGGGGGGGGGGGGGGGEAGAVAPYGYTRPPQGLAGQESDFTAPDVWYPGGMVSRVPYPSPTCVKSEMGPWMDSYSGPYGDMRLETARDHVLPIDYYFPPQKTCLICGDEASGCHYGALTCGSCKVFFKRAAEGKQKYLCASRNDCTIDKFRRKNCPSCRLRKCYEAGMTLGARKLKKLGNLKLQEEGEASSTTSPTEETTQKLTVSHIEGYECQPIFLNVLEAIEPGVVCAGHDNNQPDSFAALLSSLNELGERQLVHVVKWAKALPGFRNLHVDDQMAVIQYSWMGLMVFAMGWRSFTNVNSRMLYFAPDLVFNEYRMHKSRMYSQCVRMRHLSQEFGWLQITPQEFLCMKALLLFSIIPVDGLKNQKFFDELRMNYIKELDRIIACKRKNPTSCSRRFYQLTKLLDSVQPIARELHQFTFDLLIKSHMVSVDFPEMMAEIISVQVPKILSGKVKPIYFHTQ
Sequence of Estrogen receptor (Homo sapiens) (P03372 whole entry, looked up): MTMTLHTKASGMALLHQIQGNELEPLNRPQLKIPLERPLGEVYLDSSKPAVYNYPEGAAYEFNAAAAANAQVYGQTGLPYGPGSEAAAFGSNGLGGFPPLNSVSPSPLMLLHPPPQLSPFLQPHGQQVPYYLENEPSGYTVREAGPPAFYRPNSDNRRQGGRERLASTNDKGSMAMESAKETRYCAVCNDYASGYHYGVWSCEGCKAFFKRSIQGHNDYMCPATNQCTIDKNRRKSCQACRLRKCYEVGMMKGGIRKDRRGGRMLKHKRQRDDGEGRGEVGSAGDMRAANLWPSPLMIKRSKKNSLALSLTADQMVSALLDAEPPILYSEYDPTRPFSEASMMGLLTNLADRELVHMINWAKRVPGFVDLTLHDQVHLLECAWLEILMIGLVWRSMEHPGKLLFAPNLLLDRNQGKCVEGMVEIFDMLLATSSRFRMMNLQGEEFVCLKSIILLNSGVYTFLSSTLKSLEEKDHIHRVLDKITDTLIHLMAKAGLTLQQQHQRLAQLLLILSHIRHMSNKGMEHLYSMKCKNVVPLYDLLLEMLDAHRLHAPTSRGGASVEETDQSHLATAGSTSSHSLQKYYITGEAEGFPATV

As to `CC(=O)[O][Pb]([c]1ccccc1)([c]1ccccc1)[c]1ccccc1`, the Potency was 3.09 µM (active) in test [1]; 0.871 µM (active) in test [3]; 11 µM (active) in test [4]; 1.55 µM (active) in test [5]; 3.47 µM (active) in test [6]; 4.9 µM (active) in test [7]. The Potency in [8] is 3.89 µM (active); in [9], 21.7 µM (active); in test [10], 6.11 µM (active); in test [11] it was 0.969 µM (active); in test [13] it was 61.1 µM (active); in test [14], 0.486 µM (active). Besides, the Potency in test [15] is 0.77 µM (active). The Potency entry in [2], in [12] and in test [16] was “inactive” throughout.
As to `N#CC(C#N)=NNc1cccc(Cl)c1`, the Potency entry in test [1], in test [2], in [4], in [6], in test [7] and in test [8] was “inactive” in each case. The Potency entry in test [13] and in test [16] was “inactive” in each case. Also, the Potency in test [3] is 13.8 µM (active); in test [17] it was 5.49 µM (active); in test [18], 24.5 µM (active); in [9], 12.2 µM (active); in [10], 2.43 µM (active); in [11], 1.54 µM (active). Also, the Potency in test [12] was 1.09 µM (active); in test [19], 24.3 µM (active); in test [14], 27.3 µM (active); in test [15], 27.3 µM (active).
On to `CCC(C)Br` (configuration not stated), for which the Potency result in [1], in test [2], in test [3], in test [4], in test [5] and in test [6] was “inactive” throughout. Also, the Potency result in test [7], in test [18], in test [8], in [9], in test [10] and in test [14] was “inactive” throughout. Also, the Potency result in [15] and in test [16] was “inactive” each time.
For `Clc1ccc(C(Cl)(Cl)Cl)cc1Cl`, the Potency in [1] is 33.9 µM (active); in [3] it was 47.9 µM (active); in [4], 42.7 µM (active); in [17], 33.9 µM (active); in [6] it was 30.2 µM (active); in test [7], 38.1 µM (active). Besides, the Potency in test [8] is 47.9 µM (active); in test [19], 15 µM (active). Further, the Potency entry in test [2], in test [18], in test [9], in [10], in [13] and in test [14] was “inactive” in each case. In addition, the Potency entry in test [15] and in test [16] was “inactive” throughout.
Regarding `CN1CCc2cc(Cl)c(O)cc2[C@H]2c3ccccc3CC[C@@H]21`, the Potency result in test [1], in [2], in [3], in [4], in test [5] and in test [6] was “inactive” in each case. Moreover, the Potency entry in [7], in [18], in test [8], in test [10], in test [12] and in [19] was “inactive” throughout. The Potency entry in test [13] and in test [16] was “inactive” in each case. Also, in test [20], the call was inactive. Further, the Potency in [14] was 4.73 µM (active); in test [15], 11.9 µM (active).
For `Cc1ccccc1OP(=O)(Oc1ccccc1C)Oc1ccccc1C`, the Potency entry in [1], in test [2], in test [3], in [4], in test [5] and in test [7] was “inactive” in each case. For the same compound, the Potency entry in [18], in test [8], in [9], in [10], in test [12] and in test [19] was “inactive” in each case. Also, the Potency entry in test [13], in [14] and in test [16] was “inactive” each time. Also, the Potency in [11] is 48.8 µM (active).

Values taken from PubChem BioAssay (Tox21).
